Test results from the supplement of paper PMC12067926.

Tested on: Carnobacterium 1 (Carnobacterium gallinarum)
Assay: relative growth (AUC of 72 h growth curve relative to DMSO control, dAUC) (ratio); higher = more growth (less inhibition), active = hit call of the paper
Details: 20 µM;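 active = growth AUC significantly below the DMSO wells by Dunnett test; inactive = the rest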
Procedure: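 Environmental bacterial isolates (Iceland stream sediment and Silwood Park soil) and whole stream-sediment communities were grown in LB from a 1:100 dilution with each pesticide at 20 µM (1% DMSO). A600 was read hourly for 72 h and the area under a spline-fitted growth curve (AUC) was computed. dAUC is the mean AUC of 3 biological replicates divided by the mean AUC of the DMSO controls. Significance was tested by Dunnett's test against the DMSO control.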

SMILES | relative growth
O=C(NCCc1ncc(C(F)(F)F)cc1Cl)c1ccccc1C(F)(F)F | 0.905 (inactive)
C[N+]1(C)CCCCC1 | 1.2 (inactive)
CCSC(C)CC1CC(=O)C(/C(CC)=N/OC/C=C/Cl)=C(O)C1 (mixture of isomers) | 1.27 (inactive)
CCC(CC)Nc1c([N+](=O)[O-])cc(C)c(C)c1[N+](=O)[O-] | 0.819 (inactive)
N#Cc1cc(Br)c(O)c(Br)c1 | 1.05 (inactive)
CCCCC(C#N)(Cn1cncn1)c1ccc(Cl)cc1 (stereo not given) | 0.998 (inactive)
Cc1c(COC(=O)[C@@H]2[C@H](/C=C(\Cl)C(F)(F)F)C2(C)C)cccc1-c1ccccc1 (racemic) | 1.17 (inactive)
CS(=O)(=O)c1ccc(C(=O)C2C(=O)CCCC2=O)c([N+](=O)[O-])c1 | 1.44 (inactive)
Cc1cc(C(F)(C(F)(F)F)C(F)(F)F)ccc1NC(=O)c1cccc(I)c1C(=O)NC(C)(C)CS(C)(=O)=O | 0.956 (inactive)
CON(C)C(=O)Nc1ccc(Cl)c(Cl)c1 | 1.02 (inactive)
OC(Cn1cncn1)(c1ccc(F)cc1)c1ccccc1F (stereo not given) | 1.15 (inactive)
Cc1nc(N(C)C)nc(OC(=O)N(C)C)c1C | 0.883 (inactive)
C/C(=N\C#N)N(C)Cc1ccc(Cl)nc1 | 1.32 (inactive)
Oc1ccc(Cl)cc1Cc1cc(Cl)ccc1O | 0.00911 (active)
O=C1C2(Cl)C3(Cl)C4(Cl)C(Cl)(Cl)C5(Cl)C3(Cl)C1(Cl)C5(Cl)C24Cl (stereo not given) | 0.621 (inactive)
CSc1nc(NC(C)C)nc(NC(C)C)n1 | 0.71 (inactive)
COP(=S)(OC)Oc1ccc(SC)c(C)c1 | 1.08 (inactive)
COc1cccc(C(=O)NN(C(=O)c2cc(C)cc(C)c2)C(C)(C)C)c1C | 0.863 (inactive)
Cc1cc(C2CC2)nc(Nc2ccccc2)n1 | 0.909 (inactive)
CCN(CC)c1nc(C)cc(OP(=S)(OC)OC)n1 | 1.07 (inactive)

SMILES | relative growth
COP(=S)(OC)Oc1nc(Cl)c(Cl)cc1Cl | 0.447 (inactive)
CN(C)C(CSS(=O)(=O)O)CSS(=O)(=O)O | 1.03 (inactive)
CCOc1ccc(C(C)(C)COCc2cccc(Oc3ccccc3)c2)cc1 | 0.99 (inactive)
N#C/N=C1\SCCN1Cc1ccc(Cl)nc1 | 1.18 (inactive)
CCc1nn(C)c(C(=O)NCc2ccc(Oc3ccc(C)cc3)cc2)c1Cl | 1.19 (inactive)
Cc1cccc2sc3nncn3c12 | 0.911 (inactive)
CN1COCN(Cc2cnc(Cl)s2)/C1=N\[N+](=O)[O-] | 1.12 (inactive)
C[C@@H]1[C@@H](c2ccc(Cl)cc2)SC(=O)N1C(=O)NC1CCCCC1 | 0.881 (inactive)
CC(C)N1C(=O)c2ccccc2NS1(=O)=O | 0.693 (inactive)
CC(COc1ccc(Oc2ccccc2)cc1)Oc1ccccn1 (stereo not given) | 1.38 (inactive)
CNC(=O)c1cc(C#N)cc(C)c1NC(=O)c1cc(Br)nn1-c1ncccc1Cl | 0.896 (inactive)
CCc1cc(C)cc(CC)c1-c1c(OC(=O)C(C)(C)C)n2n(c1=O)CCOCC2 | 1.01 (inactive)
CO/C=C(/C(=O)OC)c1ccccc1COc1cccc(C(F)(F)F)n1 | 0.98 (inactive)
N#CC(CCc1ccc(Cl)cc1)(Cn1cncn1)c1ccccc1 (stereo not given) | 0.805 (inactive)
CC(C)(C)[C@@H](O)[C@H](Oc1ccc(Cl)cc1)n1cncn1 | 1.06 (inactive)
CNC(=O)Oc1cccc(/N=C/N(C)C)c1 | 0.892 (inactive)
CCOC(=O)CC(SP(=S)(OC)OC)C(=O)OCC (stereo not given) | 1.09 (inactive)
CCOP(=S)(OCC)Oc1nc(Cl)c(Cl)cc1Cl | 1.1 (inactive)
O=[N+]([O-])c1cc(C(F)(F)F)c(Cl)c([N+](=O)[O-])c1Nc1ncc(C(F)(F)F)cc1Cl | 0.00939 (active)
CCC(=O)Nc1ccc(Cl)c(Cl)c1 | 0.897 (inactive)
